In PubChem BioAssay AID1946 (Johns Hopkins Ion Channel Center, 2009):
Hit rate of the full screen: of about 2,400 compounds, about 180 (7.5%) were called active.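 Rule for the calls: active = readout below zero, meaning a drop past 3 SD under the dofetilide-free negative control mean; inactive = the rest.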 The sample as a whole holds a higher share of actives than the screen did.

Target: Potassium voltage-gated channel subfamily KQT member 2 (Rattus norvegicus) (UniProt O88943)
Test: rat KCNQ2 channel inhibition by compounds alone, confirmation, counter-screen for hERG block protector project, cell-based, CHO, FluxOR thallium flux (AID 1946)
Settings: CHO-KCNQ2 cells, FluxOR thallium flux fluorescence; at 10 µM; hits give low values; zero marks the 3-SD hit cutoff

Sequence of Potassium voltage-gated channel subfamily KQT member 2 (Rattus norvegicus) (O88943 whole entry, looked up): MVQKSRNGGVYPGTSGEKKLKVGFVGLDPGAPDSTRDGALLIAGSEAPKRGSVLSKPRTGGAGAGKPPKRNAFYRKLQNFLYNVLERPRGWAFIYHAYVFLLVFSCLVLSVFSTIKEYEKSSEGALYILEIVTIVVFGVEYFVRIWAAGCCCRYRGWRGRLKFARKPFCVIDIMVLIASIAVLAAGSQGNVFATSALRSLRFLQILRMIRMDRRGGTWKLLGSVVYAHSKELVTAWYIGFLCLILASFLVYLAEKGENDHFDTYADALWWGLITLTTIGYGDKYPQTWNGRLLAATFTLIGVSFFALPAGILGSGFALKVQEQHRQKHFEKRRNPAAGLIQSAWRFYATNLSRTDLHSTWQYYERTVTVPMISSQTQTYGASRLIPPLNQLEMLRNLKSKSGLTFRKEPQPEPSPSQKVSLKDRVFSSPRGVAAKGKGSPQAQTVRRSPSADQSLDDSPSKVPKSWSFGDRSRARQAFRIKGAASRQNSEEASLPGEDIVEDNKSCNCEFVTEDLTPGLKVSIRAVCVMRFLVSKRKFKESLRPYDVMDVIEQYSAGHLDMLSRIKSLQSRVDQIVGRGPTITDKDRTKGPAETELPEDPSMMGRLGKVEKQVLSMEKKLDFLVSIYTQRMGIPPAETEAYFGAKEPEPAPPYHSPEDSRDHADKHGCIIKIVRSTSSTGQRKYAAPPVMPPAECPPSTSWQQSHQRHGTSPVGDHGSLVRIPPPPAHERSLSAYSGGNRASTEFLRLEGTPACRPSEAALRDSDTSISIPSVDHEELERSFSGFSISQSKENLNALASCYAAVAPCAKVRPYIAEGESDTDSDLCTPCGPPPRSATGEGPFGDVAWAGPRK

Row | SMILES | activity change vs negative control
1 | Cc1cc(C(=O)NP(=O)(N2CCOCC2)N2CCOCC2)c(C)n1-c1ccc(Br)cc1 | -0.1% (active)
2 | CCSc1nc(=S)cc(C)[nH]1 | 78.1% (inactive)
3 | COc1ccccc1CC(=O)Nc1ccc(OC)c(OC)c1 | 9.2% (inactive)
4 | Cc1ccc(S(=O)(=O)N2CCOCC2)cc1NC(=O)CSc1nc2ccccc2c(=O)n1Cc1ccccc1 | 13.7% (inactive)
5 | CC(C)n1c(=S)[nH]c2scc(-c3cccs3)c2c1=O | 119% (inactive)
6 | O=C(NCC1CCCO1)c1ccc2c(=O)n(Cc3ccco3)c(SCC(=O)N3CCCC3)nc2c1 (stereo not given) | 32.7% (inactive)
7 | CCn1cc(C(=O)NCCN(C)C)c(=O)c2cc(F)c(N3CCN(C)CC3)cc21 | -0.9% (active)
8 | COc1cc(/C=C2/C(=O)NN(c3ccc(Cl)c(Cl)c3)C2=O)cc([N+](=O)[O-])c1O | 10.8% (inactive)
9 | COC(=O)CNC(=S)NC(=O)c1ccc(C(C)(C)C)cc1 | 1.6% (inactive)
10 | C=CCN(c1ccc(C(=O)NC(C)C)cc1)S(C)(=O)=O | -2.3% (active)
11 | Cc1ccc(CNC(=O)C2=CCN(S(=O)(=O)c3ccc(C)cc3)CC2)cc1 | 6.4% (inactive)
12 | C/C(=N\NC(N)=S)c1cccnc1 | -3.2% (active)
13 | C/C(=N\NC(=O)c1cc2ccccc2cc1O)c1cc2ccccc2o1 | 112% (inactive)
14 | COc1ccccc1NC(=O)C(=O)NNC(=O)COc1ccc2ccccc2c1 | 115% (inactive)
15 | COC(=O)C1=NN(C(=O)c2cccc(Br)c2)C(O)(c2ccc(Cl)cc2)C1 (stereo not given) | 158% (inactive)
16 | CC(C)c1nc2sc3c(=S)nc[nH]c3c2c2c1CCC2 | 45.5% (inactive)
17 | O=C(Nc1ccc(-c2csc(Nc3cccc(C(F)(F)F)c3)n2)cc1)c1ccccc1 | -0.8% (active)
18 | O=C(/C=C/c1ccccc1)Nc1ccc(S(=O)(=O)N2CCOCC2)cc1 | 2% (inactive)
19 | COC(=O)c1ccc(NC(=S)NC(=O)c2cc(-c3ccccc3)nc3ccccc23)cc1 | 28.9% (inactive)
20 | S=c1nc(C2CCCCC2)[nH]c2ccccc12 | 25.5% (inactive)
21 | COCCNC(=O)C(c1ccc(C)o1)N(Cc1ccc(OC)cc1)C(=O)Cn1nnc2ccccc21 (stereo not given) | 33.6% (inactive)
22 | O=C(COc1ccc(Cl)cc1Cl)Nc1cccnc1 | 11% (inactive)
23 | Cc1cc(-c2nnc(SCC(=O)Nc3ccc(C(F)(F)F)cc3)n2C)no1 | 8.3% (inactive)
24 | CC1(C)CC2CC(C)(CN2C(=S)NC(=O)c2ccccc2Cl)C1 (stereo not given) | 37.9% (inactive)
25 | Cc1[nH]n2c(=O)cc(C(C)(C)C)nc2c1-c1ccccc1 | 38.2% (inactive)
26 | CC1CCN(C(=S)NC(=O)c2ccc(C(C)(C)C)cc2)CC1 | 38.5% (inactive)
27 | O=C(NC(=S)Nc1ccccc1F)c1ccc(Br)o1 | 81.1% (inactive)
28 | Cc1ccc(OC(=O)c2sc3ncn(C)c(=O)c3c2C)cc1 | -1.4% (active)
29 | CSc1ccccc1-n1nnnc1SCC(=O)Nc1cc(C)ccc1C | 2.3% (inactive)
30 | CN(C)c1ccc(NC(=O)CCCc2ccccc2)cc1 | 29.6% (inactive)
